{"source": "paper PMC11062922", "about": "(Nature Chemical Biology, 2023)", "system": "ERN1", "details": "read-out: apparent Kd, n = 1", "note": "Like-named read-outs stand apart in the source and are kept apart here.", "data": [{"substance": "Lestaurtinib", "values": [{"measurement": "potency estimated from few doses", "setting": "compound concentrations:100 nM and 1000 nM (sheet 'Lestaurtinib' of Supplementary Table 1),run:Lestaurtinib_02422_R1,Plate:MR006", "value": 64.3, "unit": "nM"}, {"measurement": "potency estimated from few doses", "setting": "compound concentrations:100 nM and 1000 nM (sheet 'Lestaurtinib' of Supplementary Table 1),run:Lestaurtinib_02422_R2,Plate:MR006", "value": 68.1, "unit": "nM"}, {"measurement": "potency estimated from few doses", "setting": "compound concentrations:100 nM and 1000 nM (sheet 'Lestaurtinib' of Supplementary Table 1),run:Lestaurtinib_02422_R3,Plate:MR006", "value": 67.9, "unit": "nM"}, {"measurement": "potency estimated from few doses", "setting": "compound concentrations:100 nM and 1000 nM (sheet 'Lestaurtinib' of Supplementary Table 1),run:Lestaurtinib_02438_R1,Plate:MR008", "value": 49.4, "unit": "nM"}, {"measurement": "potency estimated from few doses", "setting": "compound concentrations:100 nM and 1000 nM (sheet 'Lestaurtinib' of Supplementary Table 1),run:Lestaurtinib_02438_R2,Plate:MR008", "value": 63.9, "unit": "nM"}, {"measurement": "potency estimated from few doses", "setting": "compound concentrations:100 nM and 1000 nM (sheet 'Lestaurtinib' of Supplementary Table 1),run:Lestaurtinib_02438_R3,Plate:MR008", "value": 64.3, "unit": "nM"}, {"measurement": "potency estimated from few doses", "setting": "compound concentrations:100 nM and 1000 nM (sheet 'Lestaurtinib' of Supplementary Table 1),run:Lestaurtinib_02443_R1,Plate:MR009", "value": 67.3, "unit": "nM"}, {"measurement": "potency estimated from few doses", "setting": "compound concentrations:100 nM and 1000 nM (sheet 'Lestaurtinib' of Supplementary Table 1),run:Lestaurtinib_02443_R2,Plate:MR009", "value": 58.1, "unit": "nM"}, {"measurement": "potency estimated from few doses", "setting": "compound concentrations:100 nM and 1000 nM (sheet 'Lestaurtinib' of Supplementary Table 1),run:Lestaurtinib_02443_R3,Plate:MR009", "value": 63.3, "unit": "nM"}, {"measurement": "potency estimated from few doses", "setting": "compound concentrations:100 nM and 1000 nM (sheet 'Lestaurtinib' of Supplementary Table 1),run:Lestaurtinib_02473_R1,Plate:MR010", "value": 52.6, "unit": "nM"}, {"measurement": "potency estimated from few doses", "setting": "compound concentrations:100 nM and 1000 nM (sheet 'Lestaurtinib' of Supplementary Table 1),run:Lestaurtinib_02473_R2,Plate:MR010", "value": 60.5, "unit": "nM"}, {"measurement": "potency estimated from few doses", "setting": "compound concentrations:100 nM and 1000 nM (sheet 'Lestaurtinib' of Supplementary Table 1),run:Lestaurtinib_02473_R3,Plate:MR010", "value": 69.9, "unit": "nM"}, {"measurement": "potency estimated from few doses", "setting": "compound concentrations:100 nM and 1000 nM (sheet 'Lestaurtinib' of Supplementary Table 1),run:Lestaurtinib_02482_R3,Plate:MR011", "value": 54.1, "unit": "nM"}, {"measurement": "potency estimated from few doses", "setting": "compound concentrations:100 nM and 1000 nM (sheet 'Lestaurtinib' of Supplementary Table 1),run:Lestaurtinib_02487_R1,Plate:MR012", "value": 58.2, "unit": "nM"}, {"measurement": "potency estimated from few doses", "setting": "compound concentrations:100 nM and 1000 nM (sheet 'Lestaurtinib' of Supplementary Table 1),run:Lestaurtinib_02496_R1,Plate:MR013", "value": 79.9, "unit": "nM"}, {"measurement": "potency estimated from few doses", "setting": "compound concentrations:100 nM and 1000 nM (sheet 'Lestaurtinib' of Supplementary Table 1),run:Lestaurtinib_02496_R2,Plate:MR013", "value": 82.7, "unit": "nM"}, {"measurement": "potency estimated from few doses", "setting": "compound concentrations:100 nM and 1000 nM (sheet 'Lestaurtinib' of Supplementary Table 1),run:Lestaurtinib_02496_R3,Plate:MR013", "value": 62.6, "unit": "nM"}, {"measurement": "potency estimated from few doses", "setting": "compound concentrations:100 nM and 1000 nM (sheet 'Lestaurtinib' of Supplementary Table 1),run:Lestaurtinib_02566_R2,Plate:MR014", "value": 99.9, "unit": "nM"}, {"measurement": "potency estimated from few doses", "setting": "compound concentrations:100 nM and 1000 nM (sheet 'Lestaurtinib' of Supplementary Table 1),run:Lestaurtinib_02572_R2,Plate:MR015", "value": 67.3, "unit": "nM"}, {"measurement": "potency estimated from few doses", "setting": "compound concentrations:100 nM and 1000 nM (sheet 'Lestaurtinib' of Supplementary Table 1),run:Lestaurtinib_02577_R1,Plate:MR016", "value": 81.4, "unit": "nM"}, {"measurement": "potency estimated from few doses", "setting": "compound concentrations:100 nM and 1000 nM (sheet 'Lestaurtinib' of Supplementary Table 1),run:Lestaurtinib_02577_R2,Plate:MR016", "value": 61.5, "unit": "nM"}, {"measurement": "potency estimated from few doses", "setting": "compound concentrations:100 nM and 1000 nM (sheet 'Lestaurtinib' of Supplementary Table 1),run:Lestaurtinib_02577_R3,Plate:MR016", "value": 56.2, "unit": "nM"}, {"measurement": "potency estimated from few doses", "setting": "compound concentrations:100 nM and 1000 nM (sheet 'Lestaurtinib' of Supplementary Table 1),run:Lestaurtinib_02584_R1,Plate:MR017", "value": 49.6, "unit": "nM"}, {"measurement": "potency estimated from few doses", "setting": "compound concentrations:100 nM and 1000 nM (sheet 'Lestaurtinib' of Supplementary Table 1),run:Lestaurtinib_02584_R2,Plate:MR017", "value": 50.5, "unit": "nM"}, {"measurement": "potency estimated from few doses", "setting": "compound concentrations:100 nM and 1000 nM (sheet 'Lestaurtinib' of Supplementary Table 1),run:Lestaurtinib_02584_R3,Plate:MR017", "value": 79.4, "unit": "nM"}, {"measurement": "potency estimated from few doses", "setting": "compound concentrations:100 nM and 1000 nM (sheet 'Lestaurtinib' of Supplementary Table 1),run:Lestaurtinib_02601_R1,Plate:MR018", "value": 73.5, "unit": "nM"}, {"measurement": "potency estimated from few doses", "setting": "compound concentrations:100 nM and 1000 nM (sheet 'Lestaurtinib' of Supplementary Table 1),run:Lestaurtinib_02601_R2,Plate:MR018", "value": 93.1, "unit": "nM"}, {"measurement": "potency estimated from few doses", "setting": "compound concentrations:100 nM and 1000 nM (sheet 'Lestaurtinib' of Supplementary Table 1),run:Lestaurtinib_02601_R3,Plate:MR018", "value": 63.8, "unit": "nM"}, {"measurement": "potency estimated from few doses", "setting": "compound concentrations:100 nM and 1000 nM (sheet 'Lestaurtinib' of Supplementary Table 1),run:Lestaurtinib_02606_R1,Plate:MR019", "value": 79.4, "unit": "nM"}, {"measurement": "potency estimated from few doses", "setting": "compound concentrations:100 nM and 1000 nM (sheet 'Lestaurtinib' of Supplementary Table 1),run:Lestaurtinib_02606_R2,Plate:MR019", "value": 83.8, "unit": "nM"}, {"measurement": "potency estimated from few doses", "setting": "compound concentrations:100 nM and 1000 nM (sheet 'Lestaurtinib' of Supplementary Table 1),run:Lestaurtinib_02606_R3,Plate:MR019", "value": 87.5, "unit": "nM"}, {"measurement": "potency estimated from few doses", "setting": "compound concentrations:100 nM and 1000 nM (sheet 'Lestaurtinib' of Supplementary Table 1),run:Lestaurtinib_02624_R1,Plate:MR020", "value": 87.4, "unit": "nM"}, {"measurement": "potency estimated from few doses", "setting": "compound concentrations:100 nM and 1000 nM (sheet 'Lestaurtinib' of Supplementary Table 1),run:Lestaurtinib_02624_R2,Plate:MR020", "value": 94.5, "unit": "nM"}, {"measurement": "potency estimated from few doses", "setting": "compound concentrations:100 nM and 1000 nM (sheet 'Lestaurtinib' of Supplementary Table 1),run:Lestaurtinib_02624_R3,Plate:MR020", "value": 93.4, "unit": "nM"}, {"measurement": "potency estimated from few doses", "setting": "compound concentrations:100 nM and 1000 nM (sheet 'Lestaurtinib' of Supplementary Table 1),run:Lestaurtinib_02724_R1,Plate:MR021", "value": 90.7, "unit": "nM"}, {"measurement": "potency estimated from few doses", "setting": "compound concentrations:100 nM and 1000 nM (sheet 'Lestaurtinib' of Supplementary Table 1),run:Lestaurtinib_02724_R2,Plate:MR021", "value": 92.1, "unit": "nM"}, {"measurement": "potency estimated from few doses", "setting": "compound concentrations:100 nM and 1000 nM (sheet 'Lestaurtinib' of Supplementary Table 1),run:Lestaurtinib_02724_R3,Plate:MR021", "value": 78.5, "unit": "nM"}, {"measurement": "potency estimated from few doses", "setting": "compound concentrations:100 nM and 1000 nM (sheet 'Lestaurtinib' of Supplementary Table 1),run:Lestaurtinib_02741_R1,Plate:MR023", "value": 83.9, "unit": "nM"}, {"measurement": "potency estimated from few doses", "setting": "compound concentrations:100 nM and 1000 nM (sheet 'Lestaurtinib' of Supplementary Table 1),run:Lestaurtinib_02741_R2,Plate:MR023", "value": 80, "unit": "nM"}, {"measurement": "potency estimated from few doses", "setting": "compound concentrations:100 nM and 1000 nM (sheet 'Lestaurtinib' of Supplementary Table 1),run:Lestaurtinib_02741_R3,Plate:MR023", "value": 69.3, "unit": "nM"}, {"measurement": "potency estimated from few doses", "setting": "compound concentrations:100 nM and 1000 nM (sheet 'Lestaurtinib' of Supplementary Table 1),run:Lestaurtinib_02748_R3,Plate:MR024", "value": 74.4, "unit": "nM"}, {"measurement": "potency estimated from few doses", "setting": "compound concentrations:100 nM and 1000 nM (sheet 'Lestaurtinib' of Supplementary Table 1),run:Lestaurtinib_02752_R2,Plate:MR025", "value": 57.7, "unit": "nM"}]}]}
